Assay results published in PubChem BioAssay (NCATS).
Inconclusive results are not listed. A call without a number means that no potency is given here. Activity calls are given as the source filed them. Calls follow the shape of the dose curve; as a rule, active = well fitted inhibition curve with a large enough effect; inconclusive = small, poorly fitted or top-dose-only effect; inactive = no such curve, though single readings can be large or run the other way.

The compounds below were run on Zika virus NS2B-NS3 protease (unlinked complex) (assay: Primary screen GU Rhodamine qHTS for Zika virus inhibitors: Unlinked NS2B-NS3 protease assay (AID 1347159; also: nearly all actives have a fitted effect of over 60% in size)). Details: Recombinant ZIKV NS2B-NS3 protease, Rhodamine110 substrate fluorescence; series mostly up to 107 µM.
Method in brief: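 A qHTS format was used, with compound concentrations ranging up to 114 microM. Each compound was preincubated with 25 nM NS2B-NS3 protease, and the substrate was then added at 1.5 microM. Curves were fitted with a 4-parameter Hill model.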
Potency is read from the fitted curve at half-maximal effect.

For `Cc1cccc(C)c1-n1c(=O)c2cnc(Nc3ccc(N4CCN(C)CC4)cc3)nc2n2c3ccccc3nc12`, which Potency is on record?
Its Potency is “inactive”.

Which Potency does the source give for `C=C(F)c1sc(CNCCCNc2cc(=O)c3ccccc3[nH]2)c(C)c1Br` here?
The Potency was “inactive”.

For `OCc1ccc(O[C@@H]2O[C@H](CO)[C@@H](O)[C@H](O)[C@H]2O)cc1`, which Potency is on record?
The Potency was “inactive”.

For `COC(=O)c1ccccc1O[C@@H]1O[C@H](CO)[C@@H](O)[C@H](O)[C@H]1O[C@@H]1O[C@@H](C)[C@H](O)[C@@H](O)[C@H]1O`, which Potency is on record?
The Potency was “inactive”.

Which Potency does the source give for `O=C(O)CC(=O)OC[C@H]1O[C@@H](Oc2ccc3c(c2)OC[C@H]2c4cc5c(cc4O[C@@H]32)OCO5)[C@H](O)[C@@H](O)[C@@H]1O` here?
The Potency was “inactive”.

For `C=CC(C)(O)CC[C@H]1C(=C)CCC2[C@](C)(C(=O)O)CCC[C@@]21C` (stereo partly specified), which Potency is on record?
Its Potency is “inactive”.

For `CC(=O)C1=CCC2C3CCC4CC(O[C@@H]5O[C@H](CO)[C@@H](O[C@@H]6O[C@@H](C)[C@H](O)[C@@H](O)[C@H]6O)[C@H](O)[C@H]5O[C@@H]5O[C@H](CO)[C@@H](O)[C@H](O)[C@H]5O)CCC4(C)C3CCC12C` (stereo partly specified), which Potency is on record?
The Potency was “inactive”.

With `C=C1CCC2C(C)(C)C(O)CCC2(C)C1CCC(C)CCOC(C)=O` (stereo unspecified) as the compound, how does the Potency read?
Its Potency is 22.4 µM (active).

How did the Potency turn out when `COc1cc2c(cc1OC)-c1[nH]nc(Nc3cccc(F)c3)c1C2` was run?
The Potency was “inactive”.

For `O=C1C=CC(O)(/C=C/C(=O)OC[C@H]2O[C@@H](Oc3ccc(O)cc3)[C@H](O)[C@@H](O)[C@@H]2O)C=C1`, which Potency is on record?
The Potency was “inactive”.

`Cc1nc([C@](C)(O)CO)sc1-c1cnc(N)c(O[C@H](C)c2cc(F)ccc2-n2nccn2)c1` was tested. Which Potency did it give?
The Potency was “inactive”.
